Measured values as given in the supplement of paper PMC10127200.

Key:
Assay in all cases: Euclidean distance of Cell Painting phenotypic profile (signed KS, 77 features) to DMSO centroid (dimensionless distance); 5 or 10 uM (library dependent); higher = stronger phenotypic change vs DMSO (phenoactivity)
Conditions in all cases: 48 h
[1] = test system: 786-O
Summary of the method: (§1)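 Phenoactivity is computed as Euclidean distance to the median vehicle profile. The profiles, drawn from 77 Harmony features scored as signed Kolmogorov-Smirnov statistics versus same-plate vehicle wells, were corrected for plate position, correlation-weighted and replicate-averaged at the top dose. Stained cells were imaged confocally at 20X (9 fields/well) after 48 h with library compounds at 10 or 5 uM, 0.1% DMSO final, in five cancer lines and a healthy fibroblast line.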

[2] = test system: A549
Summary of the method: as §1

[3] = test system: DU145
Summary of the method: as §1

[4] = test system: FB
Summary of the method: as §1

[5] = test system: HEPG2
Summary of the method: as §1

[6] = test system: OVCAR4
Summary of the method: as §1

| Compound | Euclidean distance [1] | Euclidean distance [2] | Euclidean distance [3] | Euclidean distance [4] | Euclidean distance [5] | Euclidean distance [6] |
| --- | --- | --- | --- | --- | --- | --- |
| COC1CCN(C(=O)c2cc(Cc3n[nH]c(=O)c4ccccc34)ccc2F)CC1 | 1.09 | 1.25 | 1.32 | 1.5 | 1.36 | 1.3 |
| CC1=NN(c2ccccc2)C(=O)C1 [Edaravone] | 1.25 | 1.04 | 0.819 | 0.807 | 1.31 | 1.02 |
| CCOc1ccc(Cc2cc([C@@H]3O[C@H](CO)[C@@H](O)[C@H](O)[C@H]3O)ccc2Cl)cc1 [Dapagliflozin] | 1.1 | 1.19 | 1.1 | 1.39 | 0.432 | 1.01 |
| O=C(O)C(Cc1ccccc1[N+](=O)[O-])=NNc1nc(-c2ccc(Cl)c(Cl)c2)cs1 (mixture of isomers) | 0.716 | 1.16 | 0.992 | 2.32 | 0.514 | 0.642 |
| Cc1ccc([N+](=O)[O-])cc1S(=O)(=O)N(C)/N=C/c1cnc2ccc(Br)cn12 | 3.41 | 4.67 | 2.87 | 2.69 | 2.06 | 4.4 |
| CNC(=O)CN1CCC(Oc2cc3c(Nc4cccc(Cl)c4F)ncnc3cc2OC)CC1 [Sapitinib (AZD8931)] | 1.67 | 3.03 | 2.21 | 2.79 | 1.18 | 3.03 |
| COc1cc(Nc2ncc(F)c(Nc3ccc4c(n3)NC(=O)C(C)(C)O4)n2)cc(OC)c1OC [R406 (free base)] | 2.36 | 3.53 | 3.18 | 2.76 | 1.99 | 2.41 |
| Nc1nc(O)c2ncn(CCC(CO)CO)c2n1 [Penciclovir] | 0.815 | 0.334 | 0.816 | 0.496 | 0.404 | 1.17 |
| NC(=O)c1cccnc1 [Nicotinamide (Vitamin B3)] | 0.857 | 0.597 | 2.86 | 0.938 | 0.669 | 1.28 |
| O=c1cc(-c2cccc3c2Sc2ccccc2S3)oc(N2CCOCC2)c1 | 0.999 | 0.525 | 0.839 | 1.33 | 1.72 | 1.14 |
| Nc1ccc(S(N)(=O)=O)cc1 [Sulfanilamide] | 0.866 | 0.563 | 0.913 | 0.819 | 0.645 | 1.21 |
| COc1ccc(C2CNC(=O)C2)cc1OC1CCCC1 (centres undefined) [Rolipram] | 1.65 | 1.51 | 0.853 | 0.861 | 1.13 | 1.44 |
| COc1cc(-c2ncn(/C=C\C(=O)OC(C)C)n2)cc(C(F)(F)F)c1 | 3.51 | 3.05 | 3.45 | 3.74 | 2.56 | 4.53 |
| CC(C)CC(=O)Nc1cncc(-c2ccc3[nH]nc(-c4nc5cncc(-c6cccc(F)c6)c5[nH]4)c3c2)c1 | 5.07 | 2.79 | 4.73 | 4.58 | 4.73 | 3.42 |
